Compound activity as filed in PubChem.
An excerpt weighted towards active compounds, which were near 4.1% of everything screened.
DAX1 inh-1: NR0B1 (DAX1) inhibition; 340,000 compounds, 0.99% hits; P51843; AID 504766; inhibition, % at 6.75 µM; HEK293 Gal4-DAX1 luciferase reporter, luminescence;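 active = inhibition above the mean over all tested compounds plus 3 SD, cut at about 4.2% in these data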;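 also: 0% = DAX1-transfected cells with DMSO and 100% = empty-vector control cells with DMSO; inhibition shows as a rise in luminescence from relieved DAX1 repression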
Target sequence (P51843 207-470 limits assumed): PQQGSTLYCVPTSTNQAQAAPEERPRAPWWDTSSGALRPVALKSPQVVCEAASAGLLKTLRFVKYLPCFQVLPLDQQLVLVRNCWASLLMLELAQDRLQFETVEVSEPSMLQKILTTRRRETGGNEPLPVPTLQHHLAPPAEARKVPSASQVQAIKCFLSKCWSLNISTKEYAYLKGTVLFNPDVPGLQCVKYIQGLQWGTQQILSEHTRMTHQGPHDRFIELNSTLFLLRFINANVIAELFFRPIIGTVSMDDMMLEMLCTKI
hcDAF-12 act: H. contortus DAF-12 activation, primary screen. activation, % at 6.8 µM. HEK293 hcDAF-12 lit1-tk-luc reporter, luminescence; 0% DMSO, 100% Δ7-dafachronic acid. 370,000 compounds, 1.4% hits;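 active = activation above the mean of all tested compounds plus 3 SD, cut at about 5.5% in these data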;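 also: 100% = response to 3 µM Δ7-dafachronic acid high control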
hgDAF-12 ag: hgDAF-12 agonism, primary luciferase screen | 370,000 compounds, 1.8% hits | activation, % at 6.8 µM | HEK293 GAL4-hgDAF12 UAS-luciferase reporter, agonist luminescence; normalized to butyrate control;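 active = activation above a cutoff set at the mean of all screened compounds plus 3 SD, cut at about 10% in these data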;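 also: 0% = DMSO wells and 100% = sodium butyrate wells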
DAX1 inh-2: blocks DAX1 repression of SF-1 activated StAR promoter; inhibition, % at 6.8 µM; 370,000 compounds, 1.1% hits; HEK293T StAR-luciferase reporter, SF-1/DAX-1 repression relief;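 active = inhibition above the mean over all tested compounds plus 3 SD, cut at about 3.6% in these data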;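 also: 0% = DAX-1 cells with DMSO and 100% = cells lacking DAX-1 with DMSO; higher inhibition means more luminescence from relief of DAX-1 repression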
ssDAF12 agonist: activators of S. stercoralis DAF-12 nuclear receptor | HEK293 ssDAF-12/GRIP1 lit1-tk-luc reporter, luminescence; % of 3 µM dafachronic acid response | activation, % at 6.8 µM | 370,000 compounds, 1% hits | AID 652126;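 active = activation above the mean over all tested compounds plus 3 SD, cut at about 0.9% in these data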;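 also: 0% = DMSO-only wells and 100% = 3 µM delta7-dafachronic acid wells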
* marks the source's active call; other numbers are inactive results; / = not tested or not shown.

SMILES | DAX1 inh-1 | hcDAF-12 act | hgDAF-12 ag | DAX1 inh-2 | ssDAF12 agonist
CC(On1nnc2ccc(S(=O)(=O)N3CCOCC3)cc21)C(=O)Nc1ccccc1F (stereo unspecified) | 5.0* | 0 | 0 | 1 | -1
O=C(Nc1ccc(Br)cc1)OC1CC2CC1[C@H]1CCCCN1[C@H]2Cc1ccccc1 (stereo partly specified) | / | 0 | 2 | 0 | -1
CCOC(=O)NC(=O)c1cn(Nc2ncc(Cl)cc2C(F)(F)F)c(=O)[nH]c1=O | 6.2* | 0 | -1 | 0 | -2
O=C(CCc1ccccc1-c1ccccc1CCNC(=O)c1cccc(F)c1)NCc1ccccc1 | / | -4 | 1 | -2 | -2
Cc1cc(N2O[C@]34C=C[C@]25C[C@@H](O)CC[C@]5(C)C3CC[C@]2(C)[C@@H]([C@H](C)/C=C/[C@H](C)C(C)C)CC[C@H]24)no1 (stereo partly specified) | 0 | 5 | 3 | 1 | 1.0*
CC(C)Cn1c(Br)nc2c1c(=O)n(CCC#N)c(=O)n2C | 4.3* | -2 | 0 | -1 | -1
Cc1ccc(S(=O)(=O)NCC2CCN(C(=O)C(=O)c3cc4ccccc4o3)CC2)cc1 | / | 0 | -2 | 1 | 0
CCNC(=O)Nc1ccc(-n2nc(C)c(C(=O)OCC)c2C)nc1 | 4.8* | 1 | -1 | 0 | -1
CC(C)n1cc(/C=N/Nc2ccc(Cl)c(C(=O)O)c2)c2ccccc21 | 4.5* | / | / | / | /
COc1ccc(-c2ccccc2C2Cc3nnccc3CN2)cc1 (stereo unspecified) | / | -2 | 1 | 0 | -1
CC(COc1ccc(F)cc1)CN1CCC(C(O)(c2ccccc2)c2ccccc2)CC1 (stereo unspecified) | / | -3 | -1 | -1 | -1
COc1cc2c(cc1OC)C(NC(=O)C(F)(F)F)CNC2=O (stereo unspecified) | -1 | -1 | 13* | 1 | -2
OC(c1ccccc1)(c1ccccc1)C1CCN(CCCOc2ccc(Br)cc2)CC1 | / | -1 | 1 | 0 | -1
COc1ccc(CCC(=O)Nc2ncc(C)s2)cc1 | 1 | 1 | 4 | 0 | 2.2*
COc1ccc(Cn2cc(COC(=O)NCCc3c[nH]c4ccccc34)nn2)cc1 | / | -1 | 1 | -1 | -1
O=c1[nH]c(/C=C2\C=Nc3ccccc32)c(O)n1Cc1ccccc1F | -2 | 2 | 2 | -1 | -2
Cc1cccc(NC(=O)CSc2nnc(-c3cccnc3)n2Cc2ccco2)c1C | / | -2 | 3 | 1 | -1
CC1CCCN(C(C(=O)Nc2ccc3c(c2)OCO3)c2ccccc2)C1 (stereo unspecified) | 0 | 6.3* | 6 | 1 | 0
COc1ccc(Nc2nc(-c3ccccc3)nc3ccccc23)c(OC)c1 | 0 | -1 | 0 | -1 | -1
Cc1cccc(NC(=O)c2cccc([N+](=O)[O-])c2O)c1C | 3 | 3 | 13* | 4.1* | 0
CC1C(O)=C(c2nc3ccccc3[nH]2)C(=N)N1c1ccccc1 (stereo unspecified) | 2 | 0 | 13* | 0 | -1
CCCCCC[C@H](CN(CCCC)S(C)(=O)=O)c1ccccc1 | / | -3 | -3 | -1 | -2
CN(C(=O)COC(=O)c1ccc2c(c1)OCO2)C1CCS(=O)(=O)C1 (stereo unspecified) | 1 | 0 | 0 | 0 | -1
CCC(C)NC(=O)c1cc(-c2ccc(OC)cc2)on1 (stereo unspecified) | 1 | 3 | 11* | 2 | -1
COC(=O)[C@]12C[C@H](CC(=O)N3CCOCC3)C(=O)N(Cc3ccc4c(c3)OCO4)C1=C[C@H](COCc1ccccc1)O[C@@H]2C | / | 0 | 0 | -1 | -2
SMILES | DAX1 inh-1 | hcDAF-12 act | hgDAF-12 ag | DAX1 inh-2 | ssDAF12 agonist
Cn1ccc(NC(=O)c2ccc([N+](=O)[O-])cc2)n1 | 7.0* | -2 | 1 | 1 | 0
C#CCCCN([C@H](C(=O)OC)C(C)C)S(=O)(=O)c1ccccc1Br | / | -3 | 3 | -1 | -2
O=C(NCCc1c[nH]c2ccccc12)OCc1cn(Cc2cccc(F)c2)nn1 | / | 0 | -2 | 0 | -1
COc1ccc(-c2nc3ccccc3n2OCC(=O)O)cc1 | 3 | 1 | 11* | 2 | 0
COc1ccc(C(=O)COC(=O)c2n[nH]c3ccccc23)c(OC)c1 | 2 | 4 | 12* | 4.2* | 0
O=C(N=C1c2ccccc2CN1c1cccc(Cl)c1)c1cccnc1 | -1 | 4 | 11* | 1 | 0
COc1ccc(C2C(C(=O)Nc3ccc(Cl)c(Cl)c3)CCC(=O)N2c2ccc(OC)cc2)cc1 (stereo unspecified) | / | 0 | -1 | 0 | 0
N#CCC[C@@H]1CC[C@]2(CCCN(Cc3ccccc3)C2)O1 | / | -3 | 0 | -1 | 0
FC(F)(F)c1ccccc1Cc1c(-c2ccc(Cl)cc2)nc2c3ccccc3ccn12 | / | 5 | 1 | 1 | 1.8*
CC1=C(C(=O)OC(C)(C)C)C(c2ccco2)C(C#N)=C(N)O1 (stereo unspecified) | 1 | -1 | -1 | 0 | -2
CCN(Cc1nc(-c2cccc(Cl)c2)no1)CC1CCCO1 (stereo unspecified) | 0 | 0 | 1 | 0 | -1
c1csc(-c2nnc(SCc3cccc4ccccc34)o2)c1 | / | -3 | 1 | 1 | -2
Cc1cccc(Cn2cc(COC(=O)NCC(C)C)nn2)c1 | / | -2 | 5 | 0 | 0
O=C(Nc1ccc2c(c1)OCCO2)c1cnc2ccccn2c1=O | 2 | 1 | 10 | 3 | 0
C(=N\Nc1nncc2ccccc12)/c1cccnc1 | / | -1 | 6 | 0 | -1
Fc1ccc(-c2nc3c4ccccc4ccn3c2Cc2ccccc2)cc1 | 1 | 2 | 2 | -1 | 1.6*
O=S1(=O)C=CCN1Cc1cn(Cc2cccc(Cl)c2)nn1 | / | -1 | 3 | 1 | -1
Cc1cc2c(cc1C)CN(c1ccccc1)C2 | 3 | 5 | 12* | 2 | 0
CCC1(C)NC(C(=O)O)Cc2c1[nH]c1ccccc21 (stereo unspecified) | -1 | 4 | 2 | 0 | 1.7*
COc1cccc(CNC(=O)[C@H]2CCCN2C(=O)[C@H]2CCCN2C(=O)c2ccc(F)c(C(F)(F)F)c2)c1 | / | -1 | -1 | 0 | -1
Cc1ccc(-c2nnc(SCC(=O)c3ccc(O)c(O)c3)n2-c2ccc(Cl)cc2)cc1 | / | 0 | -3 | -2 | -1
COc1ccc(-c2cc(CNc3nc4cc(-c5ccccc5C)sc4c(=O)n3C)on2)cc1 | / | 1 | 8 | 4.3* | 0
CCOc1ccccc1NC(=O)C(NCC1(N2CCCCC2)CCCCC1)c1ccccc1 (stereo unspecified) | 4.4* | 0 | 1 | -1 | -2
N#C/C(=C\Nc1ccc2cn[nH]c2c1)c1nc(-c2ccccc2)cs1 | -1 | 0 | -1 | -1 | -1
